Pf growth 48h = P. falciparum growth inhibition at 48 hours (one generation); P. falciparum luciferase growth in erythrocytes, 48 h; AID 504832; 310,000 compounds, 5.9% hits; Potency, µM (series often up to 28.7 µM), for inactives: at the highest dose activity change, negative = inhibition, actives largely listed as inhibitors; note: potency is the fitted concentration of half-maximal effect; % is set by controls: 0 for no effect and ±100 for the full control effect
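Read-out is firefly luciferase luminescence from an integrated reporter in P. falciparum, so falling signal marks reduced parasite growth. Infected erythrocytes were at 2% hematocrit and 0.1% parasitemia (final) in Albumax-supplemented RPMI 1640.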
Pf growth 96h = P. falciparum growth inhibition at 96 hours; 320,000 compounds, 6.9% hits; Potency, µM (titrated, usually from 28.7 µM), inactives show at the top dose activity change, negative = inhibition, actives largely listed as inhibitors; AID 504834; P. falciparum luciferase reporter growth, 96 h; note: potency is the fitted concentration of half-maximal effect; % is set by controls: 0 for no effect and ±100 for the full control effect
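Compounds incubated with erythrocytes infected by luciferase-expressing P. falciparum (2% hematocrit, 0.05% parasitemia final) for 96 hours, 37 C in 5% CO2. Growth inhibition scored as decreased luciferase luminescence.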
CHX counter = counter-screen for Shiga toxin inhibitors: cycloheximide protein synthesis inhibition; cell reporter, cycloheximide protein synthesis inhibition counterscreen; max response, %; 300,000 compounds, 12% hits; in the data active = max response mostly above about 13%, no sharp cut-off; inactive = mostly below about 14%; note: read at 38.3 µM for the half of the compounds with a filed dose; 0% is about no effect
Shiga toxin inh = inhibitors of Shiga toxin in Vero cells; Vero cells, Shiga toxin protein synthesis inhibition reporter; inhibition, % at 38.7 µM; 290,000 compounds, 9.2% hits; AID 2315; in the data active = inhibition mostly above about 28%, no sharp cut-off; inactive = mostly below about 43%; note: 0% is about no effect
LmPK inhibitor = LmPK (Leishmania mexicana) enzyme inhibition. Q27686. purified LmPK, Kinase-Glo ATP luminescence, 1 h. Potency, µM (doses to about 57.5 µM), for inactives: at the top dose activity change, negative = inhibition, hits mostly inhibitors. 290,000 compounds, 0.37% hits. AID 1721; note: potency is the fitted concentration of half-maximal effect; % is set by controls: 0 for no effect and ±100 for the full control effect
Target sequence (Q27686 whole entry, looked up): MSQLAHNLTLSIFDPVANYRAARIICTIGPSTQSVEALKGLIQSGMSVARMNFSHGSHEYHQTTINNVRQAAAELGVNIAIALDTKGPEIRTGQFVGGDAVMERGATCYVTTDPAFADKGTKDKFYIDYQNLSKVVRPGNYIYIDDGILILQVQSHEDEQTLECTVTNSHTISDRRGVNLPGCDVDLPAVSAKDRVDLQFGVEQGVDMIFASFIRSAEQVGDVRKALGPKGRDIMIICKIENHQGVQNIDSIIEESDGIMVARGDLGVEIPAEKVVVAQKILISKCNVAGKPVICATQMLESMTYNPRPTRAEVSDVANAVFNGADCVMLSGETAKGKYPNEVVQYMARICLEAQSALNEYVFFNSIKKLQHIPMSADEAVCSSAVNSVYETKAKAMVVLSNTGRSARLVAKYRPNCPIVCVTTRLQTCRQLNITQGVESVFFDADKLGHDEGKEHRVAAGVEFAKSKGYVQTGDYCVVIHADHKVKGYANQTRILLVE
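Pyruvate kinase activity monitored as ATP production (luciferase luminescence). Conditions: 0.1 nM enzyme, 0.5 mM PEP, 0.1 mM ADP, 1 h, RT; normalized against uninhibited and no-enzyme wells.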
Starred values were filed as active, the others as inactive; ? = inconclusive; nt = no result shown; [ ] = remark or other dose. Shown are actives, neighbours in structure and some others; about 22% of the full set was active somewhere. Unless noted, calls come from the whole dose curve; as a rule, active = well fitted inhibition curve with a large enough effect; inconclusive = small, poorly fitted or top-dose-only effect, or another doubt; inactive = no such curve, though single readings can be large or run the other way.

SMILES | Pf growth 48h | Pf growth 96h | CHX counter | Shiga toxin inh | LmPK inhibitor
Cc1ccc(C(=O)N2CCC(C(=O)Nc3cccc([N+](=O)[O-])c3)CC2)cc1 | 28% | -28% | 14 | 10 | 0%
Cc1ccc(Cc2nc3ccccc3[nH]2)cc1 | 1%[0.00184 µM] | -29% | 8 | 31 | 0%
O=C(Nc1c(C(=O)c2ccccc2)oc2ccccc12)c1cc(-c2ccccc2O)n[nH]1 | 1.5µM* | 0.66µM* | 6 | -5 | -2%
Cc1nnc(SCC2=C(C(=O)O)N3C(=O)C(NC(=O)C(C)n4nc(C(F)(F)F)cc4C)C3SC2)s1 (stereo not drawn) | -6% | -1% | 15 | -16 | -2%
CCN(CC)c1nc(OCCNC(=O)Nc2ccccc2)nc(N(CC)CC)n1 | ? | nt | 0 | -7 | 2%
Cn1cc(CC(=O)N2CCN(c3ccc(Cl)cc3)CC2)c2ccccc21 | -9% | 12µM* | -2 | -10 | -3%
O=C(NCCCNCc1ccccc1)/C(=N\O)c1ccccc1 | 18% | -3% | -1 | -15 | 4%
O=C1NC(=O)N(c2ccccc2)C(=O)/C1=C/C=C/c1ccco1 | 21% | 22% | 36* | 57* | 8%
CCOC(=O)c1ccccc1NC1c2ccccc2C(=O)N1c1cc(C)ccn1 (stereo not drawn) | nt | ? | -7 | -18 | 2%
CCOc1ccccc1NC(=S)NCC1CCCO1 (stereo not drawn) | 7% | 30% | -3 | -5 | 0%
Cc1cccc(C(C)C)c1NC(=O)c1ccc(COc2ccc3c(C)cc(=O)oc3c2)cc1 | ? | 9.3µM* | -2 | -10 | 4%
O=[N+]([O-])c1cc([N+](=O)[O-])c(Oc2cncc(Cl)c2)cc1NC1CCCCCCC1 | ? | ? | -2 | -5 | -9%
COc1ccc(/C=C/C(=O)NCCN=C2NS(=O)(=O)c3ccccc32)cc1 | 0% | 120% | -4 | 15 | -2%
COc1ccc(-c2nnc(N)s2)cc1 | 57% | nt | 37* | 39 | -7%
CCCNC(=O)NCCC12CC3CC(CC(C3)C1)C2 | ? | 38% | 45* | 65* | -10%
CCC(=O)Nc1cc(-c2nn(C)c(=O)c3ccccc23)ccc1N1CCCCC1 | 5.2µM* | 75% | -3 | -3 | 1%
COc1cccc(N2CCN(c3ncnc4c3[nH]c3ccccc34)CC2C)c1 (stereo not drawn) | 8.3µM* | ? | -4 | 10 | 1%
Oc1ccc(Cl)cc1CNCc1ccc(F)c(F)c1 | 3.3µM* | 5.2µM* | nt | nt | nt
CC(=O)c1c(NCCc2ccccc2)nc(=S)n(-c2ccccc2)c1C | 18% | -1% | 9 | -4 | -8%
O=C(NN1CCOCC1)c1cc(-c2ccc(Br)s2)nc2ccccc12 | 30% | 0% | 0 | 18 | -7%
Clc1ccc2c(N/N=C/c3cccc(Br)c3)ccnc2c1 | 0.59µM* | 0.33µM* | 11 | 43 | -1%
COc1ccc(C(=O)CSc2nc(-c3ccccn3)nc(C)c2Cl)cc1 | ? | ? | -2 | -7 | 3%
CC(=O)N1CCOc2cc(S(=O)(=O)Nc3c(C)cccc3C(C)C)c(Cl)cc21 | 8.3µM* | 5.2µM* | nt | nt | nt
Cc1cc(-c2ccccc2)nc(N/N=C/c2ccccc2)n1 | 84% | 77% | 32* | 55* | 1%
CCOC(=O)C1=C(N)OC2=C(C(=O)CC(C)(C)C2)C1c1ccc(CC)s1 (stereo not drawn) | 24% | 4.1µM* | 28 | 44 | -9%
SMILES | Pf growth 48h | Pf growth 96h | CHX counter | Shiga toxin inh | LmPK inhibitor
Cc1ccnc2nc(NC(=O)c3ccco3)nn12 | 78% | 8% | 26* | 48* | -1%
Cc1cnc(CN(C)C(=O)c2ccc3oc(Cc4ccc(Cl)cc4)nc3c2)[nH]1 | ? | 4% | -1 | -14 | 4%
CCOC(=O)c1cnc(SSc2ncc(C(=O)OCC)c(N)n2)nc1N | -9% | ? | -3 | nt | 0%
COc1ccc(OC)c(NC(=O)CSc2ccc(-c3cccnc3)nn2)c1 | -23% | ? | -2 | -4 | -11%
COC(=O)c1ccnc(SCC(=O)c2ccccc2)c1 | 43% | 47% | 43* | 79* | -30%
COc1cccc(NC(=O)n2ncc3c(C)cccc32)c1 | nt | 145% | 32* | 54* | -27%
O=C(NCCN1CCOCC1)c1ccc(Cl)c(S(=O)(=O)N2CCCCC2)c1 | -4% | ? | -1 | 6 | 4%
O=C(Nc1ccc(Cl)cc1)N1CCCC(Cn2cccc2)C1 (stereo not drawn) | 2% | 16% | 13 | 43 | -6%
Nc1ccc(C(=O)Nc2ccc(OC(F)(F)C(F)F)c(NC(=O)c3ccc(N)cc3)c2)cc1 | -29% | ? | 18* | 16 | -2%
Nc1ccc(NC(=O)NC2CCCCC2)cc1[N+](=O)[O-] | 131% | 136% | 33* | 65* | 4%
Cn1cccc1C(=O)Nc1nc(-c2ccccn2)cs1 | ? | 15µM* | 51* | 83* | ?
O=C(O)CSc1nnc(-c2ccncc2)n1Cc1ccccc1 | nt | 12% | -7 | 38 | 0%
NCCNc1ccc([N+](=O)[O-])c(Sc2nc3ccccc3[nH]2)c1 | ? | 13µM* | -4 | 3 | 2%
COc1ccc(OC)c(S(=O)(=O)N(C(C)=O)c2ccc3oc(=O)sc3c2)c1 | 18% | ? | -6 | 3 | -12%
COc1cc(NC(=S)Nc2ccc3c(c2)OCCO3)cc(OC)c1OC | 16% | 25% | 32* | 69* | -3%
COC(C[C@@H](O)CC(=O)COCc1ccccc1)OC | 39% | 72% | 2 | -3 | 1%
COc1cccc(NC(=O)COC(=O)c2cc(S(=O)(=O)N3CCOCC3)ccc2C)c1 | nt | 21% | 5 | 16 | 16%
Cc1cc(-c2n[nH]c(=S)n2/N=C/C(Cl)=C/c2ccccc2)n[nH]1 | -16% | ? | 39* | 38* | -5%
O=C1CSC(c2ccccc2)N1c1nnc(C23CC4CC(CC(C4)C2)C3)s1 (stereo not drawn) | ? | nt | -2 | -17 | 5%
Cc1c(C(=O)N2CCC[C@H]2CO)oc2c(F)cccc12 | 22% | 15µM* | 24* | 36* | -4%
COc1ccccc1NC(=O)c1cc2cc(Br)ccc2cc1O | 2.9µM* | ? | 24* | 85* | 0%
COc1ccc(S(=O)(=O)N2CCOC2CNC(=O)C(=O)NCCN2CCOCC2)cc1C (stereo not drawn) | 0% | -1% | -1 | 3 | -2%
O=[N+]([O-])c1cccc(S(=O)(=O)[N-]c2nc3ccccc3nc2-n2cc[n+](Cc3ccccc3)c2)c1 | 3% | 6% | -3 | -8 | 5%
Cc1cc(NC(=O)c2ccc(-c3ccccc3F)o2)no1 | 85% | 48% | 79* | 186* | -6%
COCc1c(C(=O)N2CCN(S(=O)(=O)c3ccccc3Cl)CC2)oc2ccccc12 | 12µM* | ? | nt | nt | nt
c1ccc(Cn2nnc3c(NCC4CCCO4)nc(C4CC4)nc32)cc1 (stereo not drawn) | ? | ? | -3 | -12 | 5%
